SRC3 TRFRET art – TR-FRET detection interference compounds, artefact control for PPARgamma SRC-3 recruitment agonists, biochemical, TR-FRET ratio | TR-FRET artefact counter-screen, PPARgamma/SRC-3 format; stronger effect = higher value | TR-FRET ratio at 8 µM | 99,000 compounds, 0.39% hits
PPARg SRC-2 ag – agonists of PPARg-SRC-2 recruitment, primary screen, biochemical, HTS; PPARgamma LBD-SRC-2 recruitment; activation, % at 8 µM; 200,000 compounds, 0.34% hits; AID 1032, 2008; in the data active means activation above about 22%;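 further: 0% = vehicle and 100% = reference agonist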
Target sequence (P37231 whole entry, looked up, the tested form may be a part): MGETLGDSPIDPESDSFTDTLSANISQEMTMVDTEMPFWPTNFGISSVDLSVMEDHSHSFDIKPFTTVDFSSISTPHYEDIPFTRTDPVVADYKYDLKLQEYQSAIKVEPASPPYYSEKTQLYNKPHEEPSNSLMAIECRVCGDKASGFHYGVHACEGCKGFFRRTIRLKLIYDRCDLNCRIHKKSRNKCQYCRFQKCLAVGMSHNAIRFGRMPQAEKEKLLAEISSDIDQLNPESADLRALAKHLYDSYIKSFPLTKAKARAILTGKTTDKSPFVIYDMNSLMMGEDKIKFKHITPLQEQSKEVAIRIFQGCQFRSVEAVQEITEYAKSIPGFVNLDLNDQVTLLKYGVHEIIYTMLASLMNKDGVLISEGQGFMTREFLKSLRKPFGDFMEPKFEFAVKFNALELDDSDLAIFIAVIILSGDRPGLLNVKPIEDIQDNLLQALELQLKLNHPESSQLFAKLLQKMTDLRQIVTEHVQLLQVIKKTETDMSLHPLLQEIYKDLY
SRC1 TRFRET art – TR-FRET detection interference compounds, primary screen, artefact control for PPARgamma SRC-1 recruitment agonists, biochemical, TR-FRET emission ratio; TR-FRET detection artefact counter-screen; stronger effect = higher value; TR-FRET ratio at 8 µM; 99,000 compounds, 0.34% hits; AID 1051, 2008; in the data active means TR-FRET ratio above about 2300
PPARg SRC-1 ag – PPARgamma agonists recruiting SRC-1 coactivator, primary screen, biochemical | AID 631, 2007 | PPARgamma-SRC-1 coactivator recruitment biochemical assay | 200,000 compounds, 0.41% hits | activation, % at 8 µM | Peroxisome proliferator-activated receptor gamma (Homo sapiens), P37231; in the data active means activation above about 19%;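 further: 0% = DMSO and 100% = reference agonist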
PPARg SRC3 recr – PPARgamma agonists recruiting SRC-3 coactivator, primary screen, biochemical | Peroxisome proliferator-activated receptor gamma (Homo sapiens), P37231 | biochemical PPARgamma/SRC-3 coactivator recruitment assay | activation, % at 8 µM | 200,000 compounds, 0.26% hits; in the data active means activation above about 23%;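 further: 0% = DMSO and 100% = reference agonist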
SRC2 TRFRET art – TR-FRET signal artefacts, primary screen, artefact control for PPARgamma SRC-2 agonist project, biochemical | TR-FRET artefact counter-screen; stronger effect = higher value | TR-FRET ratio at 8 µM | 200,000 compounds, 0.4% hits | AID 1049, 2008
PPARg SRC2 ag – agonists of PPARgamma SRC-2 coactivator recruitment, confirmation, biochemical, HTS; AID 1297, 2008; biochemical SRC-2 recruitment by PPARgamma; shares compounds with PPARg SRC3 recr; 790 compounds, 52% hits; activation, % at 8 µM; in the data active means activation above about 22%;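 further: 0% = vehicle alone and 100% = reference agonist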
PPARg SRC1 ag – PPARgamma agonists recruiting SRC-1 coactivator, confirmation, biochemical | shares compounds with PPARg SRC3 recr | PPARgamma–SRC-1 coactivator recruitment biochemical assay | activation, % at 8 µM | 790 compounds, 43% hits | AID 1300, 2008; in the data active means activation above about 20%;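 further: 0% = vehicle wells and 100% = reference agonist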
PPARg SRC3 conf – PPARgamma-driven SRC-3 coactivator recruitment agonists, confirmation, biochemical | biochemical PPARgamma-SRC-3 coactivator recruitment, agonist mode | 790 compounds, 29% hits | activation, % at 8 µM | shares compounds with PPARg SRC3 recr | AID 1301, 2008; in the data active means activation above about 24%;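 further: 0% = vehicle wells and 100% = reference agonist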
An asterisk follows results filed as active; · = no result shown. Sampled rows, rich in hits. Any-hit rate of the full collection: about 0.9%. Unless noted, no stated cut-off is given here; in the data, active means TR-FRET ratio above about 2000; inactive means the rest.

SMILES	SRC3 TRFRET art	PPARg SRC-2 ag	SRC1 TRFRET art	PPARg SRC-1 ag	PPARg SRC3 recr	SRC2 TRFRET art	others
Cc1ccc(NC(=S)NCc2ccc3c(c2)OCO3)cc1C	1566	-6	1815	-1	0	1647
O=C(Nc1ccc2oc(-c3ccc(F)cc3)nc2c1)c1ccccc1F	·	28*	·	25*	21	2348*	PPARg SRC2 ag=14;PPARg SRC1 ag=12;PPARg SRC3 conf=6
CCN(CC)c1ccc(C=Nc2ccc(N(C)C)cc2)c(O)c1	·	78*	·	24*	98*	2498*	PPARg SRC2 ag=6;PPARg SRC1 ag=5;PPARg SRC3 conf=7
CCc1ccc(OCCn2cccn2)cc1	1635	5	2048	2	3	1642
COc1ccc2cc(N=Cc3nc(-c4ccc(C)cc4)oc3O)cnc2c1	1746	9	2053	12	2	1663
CN1CCN(C(=O)CSc2cc(=O)n(C)c3ccccc23)CC1	2760*	38*	2594*	34*	20	2614*	PPARg SRC2 ag=29*;PPARg SRC1 ag=17;PPARg SRC3 conf=19
CC1=C2C3OC(=O)C(C)[C@@H]3CC[C@](C)(O)C2C2C3C4C5(C12)[C@H]1OC(=O)[C@@H](C)C1CC[C@]4(C)O[C@]5(C)[C@@H]3O (stereo partly specified)	1660	1	1700	3	4	1393
Cc1ccc(/C=N/N2CCN(c3ccc(Cl)cc3)CC2)o1	·	1	·	11	-4	1514
COC(=O)c1ccc(C(=O)OC)c(NC(=O)CCC(=O)O)c1	·	3	·	7	-7	1558
O=C(OCn1ncc(Br)c(Br)c1=O)c1ccc(F)cc1	·	37*	·	22*	44*	2296*	PPARg SRC2 ag=43*;PPARg SRC1 ag=29*;PPARg SRC3 conf=31*
CCn1c(=O)cc(SCC(=O)N2CCN(c3ccccc3OC)CC2)c2ccccc21	·	68*	·	72*	85*	2834*	PPARg SRC2 ag=53*;PPARg SRC1 ag=37*;PPARg SRC3 conf=34*
CCOP(=O)(OCC)C(NC(=O)c1cc([N+](=O)[O-])cc([N+](=O)[O-])c1)C(F)(F)F (stereo unspecified)	1431	-2	1584	-5	-7	1518
Cn1c(N=Nc2ccc(N3CCOCC3)cc2)[n+](C)c2ccccc21	2227*	53*	2668*	43*	39*	2551*	PPARg SRC2 ag=22;PPARg SRC1 ag=18;PPARg SRC3 conf=17
CCSc1nc(N)c2c3c(sc2n1)CCC3	·	28*	·	18	32*	2185*	PPARg SRC2 ag=20;PPARg SRC1 ag=13;PPARg SRC3 conf=13
O=C(CSc1ncnc2c1oc1ccccc12)Nc1nccs1	1569	14	1953	0	3	1614
O=C1c2ccccc2C(=O)c2c1ccc(C(=O)N1CCCCC1)c2NCCO	·	5	·	21*	21	1568	PPARg SRC2 ag=13;PPARg SRC1 ag=8;PPARg SRC3 conf=5
COC(=O)NC(=S)N1CCOCC1	1613	-1	1586	3	2	1428
O=C(COC(=O)c1cc(-c2cccc3ccccc23)nc2ccccc12)NC1CCS(=O)(=O)C1 (stereo unspecified)	2043	10	2123	9	10	1761
COc1ccccc1CNC(=O)CCCOc1cc(=O)n(C)c2ccccc12	·	8	·	2	9	1525
O=C(COC(=O)c1ccc(S(=O)(=O)N2CCOCC2)cc1)Nc1nc(-c2ccccc2)cs1	·	5	·	0	-2	1618
CCN(C(=O)c1ccco1)c1nc(CC(=O)Nc2ccc(Cl)cc2)cs1	·	-6	·	-2	4	1541
COc1ccc2c(Cl)c(C(N)=O)sc2c1	2550*	37*	2690*	33*	19	2210*	PPARg SRC2 ag=36*;PPARg SRC1 ag=25*;PPARg SRC3 conf=25*
C#CCSc1ncc(-c2ccccc2)cn1	1553	10	2074	21*	6	1733	PPARg SRC2 ag=5;PPARg SRC1 ag=4;PPARg SRC3 conf=5
CCN(CC)c1c(-c2ccccc2)c2cc(C)ccc2[nH]c1=O	1590	6	2033	4	5	1789
Cc1cc(C)n(-c2n[nH]c(C)c2[N+](=O)[O-])n1	1302	-3	1604	-7	-5	1487
SMILES	SRC3 TRFRET art	PPARg SRC-2 ag	SRC1 TRFRET art	PPARg SRC-1 ag	PPARg SRC3 recr	SRC2 TRFRET art	others
Cc1nc(SCC(=O)Nc2ccc3c(c2)OCCO3)c2oc3ccccc3c2n1	·	16	·	8	12	1540
N#CCCSc1ncnc2c1oc1ccccc12	·	41*	·	20*	36*	2279*	PPARg SRC2 ag=31*;PPARg SRC1 ag=21*;PPARg SRC3 conf=22
Cc1cc(C(=O)CCl)c(C)n1-c1c(C)n(C)n(-c2ccccc2)c1=O	1537	-3	1691	-4	-3	1374
O=C(COc1ccc(Cl)cc1)Nc1nnc(-c2ccco2)o1	1778	3	1749	13	6	1673
COC(=O)C(NC(=O)CNS(=O)(=O)c1ccc(Br)cc1)c1ccccc1 (stereo unspecified)	1637	9	1923	6	-2	1660
N#Cc1cc2c(nc1SCc1ccccc1)CCCCC2	·	35*	·	12	9	1973*	PPARg SRC2 ag=37*;PPARg SRC1 ag=33*;PPARg SRC3 conf=24*
CC(=O)CSc1ncnc2c1oc1ccccc12	·	114*	·	135*	219*	5487*	PPARg SRC2 ag=65*;PPARg SRC1 ag=43*;PPARg SRC3 conf=44*
CC1=NN(C(=O)Cn2ccc([N+](=O)[O-])n2)C(O)(C(F)(F)F)C1 (stereo unspecified)	1855	23*	1973	5	4	1853
O=C(CSc1nc2scc(-c3ccco3)c2c(=O)n1-c1ccccc1)N1CCOCC1	·	35*	·	23*	37*	2021*	PPARg SRC2 ag=26*;PPARg SRC1 ag=21*;PPARg SRC3 conf=19
O=c1[nH]c2ccc(Cl)cc2c(-c2ccccc2)c1SC(=S)N1CCCCC1	·	23*	·	2	16	1624	PPARg SRC2 ag=4;PPARg SRC1 ag=1;PPARg SRC3 conf=0
CCOC(=O)c1[nH]c2cc(OC)c(OC)cc2c1N	·	25*	·	13	21	1702	PPARg SRC2 ag=18;PPARg SRC1 ag=16;PPARg SRC3 conf=10
CC1(C)CC(N=Cc2c(O)n(Cc3ccc4c(c3)OCO4)c(=O)c3ccccc23)CC(C)(C)N1	1448	2	1646	1	3	1699
CCC1(C)Cc2c(C#N)c(N)sc(=S)c2CO1 (stereo unspecified)	·	13	·	12	27*	1619	PPARg SRC2 ag=6;PPARg SRC1 ag=8;PPARg SRC3 conf=7
CCn1c(=S)[nH]c2c(c1=O)C(C)(C)Cc1ccccc1-2	2752*	33*	3374*	44*	28*	2673*	PPARg SRC2 ag=36*;PPARg SRC1 ag=23*;PPARg SRC3 conf=25*
COCCCNC(=S)NNC(=O)c1ccc(S(=O)(=O)N2CCC(C)CC2)cc1	1600	5	1981	3	2	1645
COC(=O)c1cnn(-c2nc3c(C)cccc3s2)c1C	·	-1	·	61*	-10	1578

Assay outcomes: PubChem BioAssay, The Scripps Research Institute Molecular Screening Center
